The results in this text go back to PubChem BioAssay.

Several values for one entry are separate records, joined by “and”; a condition that tells them apart may be missing. Identical values can stand only once. Activity calls are given as the source filed them.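 How the source made its calls, unless noted: active means thallium flux through the channel raised or lowered by more than 3 SD from vehicle-only wells, actives on both sides; inactive means the rest.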

The nature of assay [1]: P. berghei load reduction in hepatocytes – cell-based, HepG2, luciferase luminescence, HepG2 viability, primary screen (AID 624349; in the data active means parasite load remaining mostly below about 12%, no sharp cut-off; inactive means mostly above about 10%;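 further: 100% = mean of DMSO negative control wells on the same plate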). To be noted: P. berghei liver stage in HepG2, luciferase luminescence, concentration not given here; parasite load remaining: stronger effect = lower value; viability: measured here: HepG2 viability without parasites.
A short description of assay [2]: signal quenchers or enhancers, Cy5 substrate/SSB – biochemical, NIH Clinical Collection, E. coli SSB, artefact control for HCV NS3 helicase inhibitor project (AID 743268; call rule not given here). To be noted: Cy5-oligo bound E. coli SSB, fluorescence interference.
Assay [3] deals with Hepatitis C virus NS3 helicase. Put plainly: blockers of NS3h binding to DNA – biochemical, fluorescence polarization, NIH Clinical Collection, primary screen (AID 743270; call rule not given here). The note with it: NS3 helicase binding to Cy5-dT15 DNA, stronger effect = higher value, concentration not given here.
Assay [4] has as its target Single-stranded DNA-binding protein (Escherichia coli (strain K12)) (UniProt P0AGE0). Briefly: SSB-ssDNA binding inhibitors – biochemical, fluorescence polarization, NIH Clinical Collection, counter-screen for HCV NS3 helicase inhibitor project (AID 743271; in the data active means inhibition above about 28%). To be noted: E. coli SSB-DNA binding, stronger effect = higher value, concentration not given here.
Assay [5] can be described thus: compounds distorting NS3 helicase fluorescence signal – biochemical, NIH Clinical Collection, artefact control for HCV NS3 helicase inhibitor project (AID 743272; call rule not given here;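 further: HCV NS3 helicase with a Cy5 labelled single stranded DNA probe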). The note with it: fluorescence interference counterscreen, HCV NS3 helicase assay; stronger effect = lower value.
The test system of assay [6] is Neuropilin-2 / VEGF-C interaction (human). Briefly: small molecules blocking Neuropilin-2/VEGF-C interaction – biochemical, microplate binding format, z-score (AID 743281; call rule not given here). The note with it: microplate NRP2/VEGF-C binding assay; stronger effect = lower value.
Assay [7] is described as follows: modulation of C. elegans fzo-1 (AID 1259413; call rule not given here;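 further: fzo-1 mutant C. elegans worms in liquid wells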). To be noted: C. elegans fzo-1 modulator screen, mean read-out; stronger effect = higher value.
Assay [8] in a line: viability loss with induced miR-34 in A549 – imaging, A549 dox-inducible miR-34, nuclei and caspase counts, primary screen (AID 1347080;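 active means compounds whose cell count with miR-34 switched on is under 0.7 times the count with it off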). To be noted: A549 miR-34 inducible, Hoechst nuclei count, 48 h.
Assay [9] is described as follows: galactose survival enhancers in mitochondrial complex I cybrids – cell-based, galactose medium, ATP luminescence, primary screen (AID 1645843;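 active means z-score of at least 1.8 in each of two replicates, scored against plate mean and spread of sample wells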;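 further: positive z means more ATP and so rescue of galactose-driven cybrid death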). To be noted: complex I mutant cybrid cells, 72 h, stronger effect = higher value.
In assay [10] the test system is F380Y. Briefly: BK channel mutant inhibitors and activators – cell-based, U2OS BacMam, thallium flux, beta subunits, selectivity assay, profiling panel (AID 1259406).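 Further: initial slope of Thallos dye fluorescence rise after thallium is added; log ratio against the mean of 0.3% DMSO vehicle wells on the same plate.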 The note with it: U2OS BacMam BK variants, at 30 µM.
Assay [11] concerns F380Y/beta1. Described as above. To be noted: U2OS BacMam BK variants, at 30 µM.
Assay [12] relates to F380Y/beta2Delta. The assay is described as above. To be noted: U2OS BacMam BK variants, at 30 µM.
Assay [13] relates to F380Y/beta4. The assay is described as above. The note with it: U2OS BacMam BK variants, at 30 µM.
Assay [14] has as its target Calcium-activated potassium channel subunit alpha-1 (Homo sapiens) + Leucine-rich repeat-containing protein 26 (Homo sapiens) (UniProt Q12791+Q2I0M4). Described as above. The note with it: U2OS BacMam BK variants, F380Y/Slo1WT/gamma1, at 30 µM.
Assay [15] relates to R275C. The description is as above. The note with it: U2OS BacMam BK variants, at 30 µM.
Assay [16] relates to R275C/beta1. Described as above. The note with it: U2OS BacMam BK variants, at 30 µM.
Assay [17] relates to R275C/beta2Delta. The assay is described as above. To be noted: U2OS BacMam BK variants, at 30 µM.
The subject of assay [18] is R275C/beta4. The assay is described as above. To be noted: U2OS BacMam BK variants, at 30 µM.
Assay [19] has as its system R275C/Slo1WT/beta2. Described as above. The note with it: U2OS BacMam BK variants, at 30 µM.
The mark [20] stands for this setting: measured here: relative caspase fold change +Dox/-Dox.
Setting [21] is: measured here: total cells with miR-34 induction, stronger effect = lower value.
[22] abbreviates: measured here: total cells without miR-34 induction.

Sequence of Calcium-activated potassium channel subunit alpha-1 (Homo sapiens) + Leucine-rich repeat-containing protein 26 (Homo sapiens) (Q2I0M4 whole entry, looked up, one chain of several): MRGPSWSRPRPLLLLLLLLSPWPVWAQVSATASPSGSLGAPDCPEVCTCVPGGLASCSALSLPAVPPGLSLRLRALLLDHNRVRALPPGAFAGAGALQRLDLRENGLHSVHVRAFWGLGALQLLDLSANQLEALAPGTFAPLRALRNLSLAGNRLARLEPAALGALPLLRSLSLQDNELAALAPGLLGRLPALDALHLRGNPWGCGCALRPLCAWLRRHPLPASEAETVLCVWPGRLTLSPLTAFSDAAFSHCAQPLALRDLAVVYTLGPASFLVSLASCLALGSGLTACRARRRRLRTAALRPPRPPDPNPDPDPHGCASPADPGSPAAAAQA

Turning to `O=C1CN=C(c2ccccc2)c2cc([N+](=O)[O-])ccc2N1`, the parasite load remaining in [1] was 89.5% (inactive). In assay [1], this compound came in with a viability of 68.5%. Also, the fluorescence ratio in [2] is 1.05 (inactive); in [5], 1.04 (inactive). In addition, the inhibition in [3] is 5.94% (inactive); in [4], 2.21% (inactive). The z-score in [6] was 1.12 (inactive); in assay [9], 1.3 (inactive). In assay [7], the mean signal is 253 (inactive). Moreover, the values for the fold change in assay [8] (stronger effect = lower value) and in [8] (setting [20]) were 0.945 (inactive) and 1.76, respectively. Also, the cell count in assay [8] (setting [21]) came out at 9060; in assay [8] (setting [22]) it was 9590. For the same compound, the log fold change Tl+ flux in assay [10] was 0.0223 (inactive); in assay [11], -0.0368 (inactive); in assay [12], 0.0172 (inactive); in assay [13], 0.0387 (inactive); in assay [14], 0.000443 (inactive); in assay [15] it was -0.0214 (inactive). In addition, the log fold change Tl+ flux is -0.097 (active) in assay [16], 0.0168 (inactive) in assay [17], 0.0133 (inactive) in assay [18] and 0.00947 (inactive) in assay [19].
As for `CC1CCC[C@H](O)CCCCCc2cc(O)cc(O)c2C(=O)O1` (some centres undefined), in assay [1], the parasite load remaining was 34.2% (inactive). The compound also yielded a viability in assay [1] of 64.7%. Further, the fluorescence ratio in [2] was 1.04 (inactive); in assay [5], 0.99 (inactive). Moreover, the inhibition was 2.77% (inactive) in assay [3] and 0.67% (inactive) in assay [4]. Besides, the z-score in assay [6] is -0.653 (inactive). Also, in assay [7], the mean signal is 252 (inactive). Besides, the log fold change Tl+ flux in assay [10] was 0.0327 (inactive); in assay [11], 0.0798 (inactive); in [12], -0.0124 (inactive); in assay [13] it was 0.0166 (inactive); in assay [14], 0.0353 (inactive); in assay [15], -0.00393 (inactive). In addition, the log fold change Tl+ flux in assay [16] was 0.141 (active); in assay [17] it was 0.1 (active); in assay [18], 0.0349 (inactive); in [19], 0.035 (inactive).
Take `C[N+]1(C)CCN(c2ccccc2)CC1`: the parasite load remaining in [1] was 117% (inactive). In assay [1], this compound yielded a viability of 87.7%. The fluorescence ratio was 1.03 (inactive) in assay [2] and 1.01 (inactive) in assay [5]. The inhibition in assay [3] was 6.73% (inactive); in [4], 2.21% (inactive). Further, the z-score in [6] is -0.409 (inactive); in assay [9], 0.43 (inactive) and 1.15 (inactive). The mean signal in [7] was 284 (inactive). For the same compound, the fold change is 1.02 (inactive) and 0.991 (inactive) in assay [8] (stronger effect = lower value); 1.06 and 1.59 in assay [8] (setting [20]). The cell count in assay [8] (setting [21]) was 9770 and 9860; in assay [8] (setting [22]) it was 9580 and 9940. Moreover, the log fold change Tl+ flux in [10] was -0.0112 (inactive); in [11], -0.0597 (inactive); in [12] it was -0.0318 (inactive); in assay [13], 0.0424 (inactive); in [14], -0.0251 (inactive); in assay [15], -0.0752 (inactive). The log fold change Tl+ flux in assay [16] was 0.0101 (inactive); in assay [17], 0.00724 (inactive); in assay [18], -0.0438 (inactive); in assay [19] it was -0.0166 (inactive).
In the case of `Cc1nnc2n1-c1ccc(Cl)cc1C(c1ccccc1)=NC2`, in assay [1], the parasite load remaining was 139% (inactive). For the same compound, in assay [1], the viability was 72.1%. Also, the fluorescence ratio in [2] was 1.03 (inactive); in assay [5] it was 0.99 (inactive). The inhibition in [3] is -4.36% (inactive); in assay [4], -1.64% (inactive). In addition, the z-score in [6] was -0.124 (inactive); in [9], 0.965 (inactive). For the same compound, in [7], the mean signal was 234 (inactive). The fold change is 1.01 (inactive) in assay [8] (stronger effect = lower value) and 1.21 in assay [8] (setting [20]). The values for the cell count in [8] (setting [21]) and in assay [8] (setting [22]) were 9000 and 8940, respectively. Further, the log fold change Tl+ flux in assay [10] is -0.0314 (inactive); in assay [11], -0.00299 (inactive); in assay [12] it was -0.00534 (inactive); in assay [13] it was -0.0542 (inactive); in assay [14], -0.0153 (inactive); in [15], 0.0519 (inactive). The log fold change Tl+ flux is 0.00402 (inactive) in assay [16], 0.0255 (inactive) in assay [17], 0.0351 (inactive) in assay [18] and -0.00622 (inactive) in [19].
As to `C[C@]12CC[C@H]3[C@@H](CCC4=CC(=O)CC[C@@H]43)[C@@H]1CC[C@@H]2O`, the parasite load remaining in [1] was 113% (inactive) and 109% (inactive). Besides, the viability in assay [1] was 73.7% and 87.5%. The fluorescence ratio was 1 (inactive) in assay [2] and 0.98 (inactive) in [5]. Further, the inhibition is -4.36% (inactive) in assay [3] and -0.87% (inactive) in assay [4]. Further, the values for the fold change in assay [8] (stronger effect = lower value) and in [8] (setting [20]) were 0.927 (inactive) and 1.32, respectively. The cell count in assay [8] (setting [21]) amounted to 8170; in assay [8] (setting [22]) it was 8800. The log fold change Tl+ flux in assay [10] is 0.0331 (inactive); in [11] it was 0.000378 (inactive); in assay [12] it was 0.0141 (inactive); in assay [13] it was 0.0107 (inactive); in assay [14], 0.0229 (inactive); in assay [15], -0.0315 (inactive). Moreover, the log fold change Tl+ flux in assay [16] is 0.00735 (inactive); in assay [17], -0.0135 (inactive); in assay [18], -0.0252 (inactive); in assay [19], -0.0416 (inactive).
For the compound `O=C1Nc2ccc(Cl)cc2C(c2ccccc2Cl)=NC1O` (centres undefined), in [1], the parasite load remaining is 64.7% (inactive). In assay [1], this compound came in with a viability of 68.3%. The fluorescence ratio in assay [2] was 0.98 (inactive); in assay [5] it was 0.96 (inactive). For the same compound, the inhibition was -3.71% (inactive) in [3] and -0.39% (inactive) in assay [4]. The results for the z-score in assay [6] and in assay [9] were -0.398 (inactive) and 0.845 (inactive), respectively. Also, the mean signal in [7] was 233 (inactive). Also, the fold change in [8] (stronger effect = lower value) is 0.901 (inactive); in [8] (setting [20]) it was 1.36. The values for the cell count in assay [8] (setting [21]) and in assay [8] (setting [22]) were 9700 and 10800, respectively.
Consider `CC[C@@H]1C=CC=CC[C@H](C)[C@@H](O)[C@@H](C)C(=O)[C@H](C)[C@@H](O)[C@H](C)C(=O)[C@H](C)[C@@H](O)[C@H](C)C=CC(=O)O[C@H]2[C@@H](C)[C@@H](CC1)O[C@@]1(CC[C@@H](C)[C@@H](C[C@H](C)O)O1)[C@@H]2C`, for which the parasite load remaining in assay [1] was 1.55% (active). In assay [1], the viability amounted to 67.4%. Besides, the fluorescence ratio in assay [2] is 1.01 (inactive); in assay [5], 0.98 (inactive). In addition, the figures for the inhibition in assay [3] and in assay [4] were 4.36% (inactive) and 7.6% (inactive), respectively. In addition, the log fold change Tl+ flux is -0.509 (active) in assay [10]; -0.604 (active) in [11]; -0.884 (active) in assay [12]; -0.693 (active) in [13]; -0.117 (active) in assay [14]; -0.133 (active) in assay [15]. The log fold change Tl+ flux in [16] was 0.0227 (inactive); in assay [17] it was -0.0422 (inactive); in assay [18], -0.0178 (inactive); in assay [19] it was -0.0132 (inactive).
With `Oc1cc2c(cc1O)[C@H]1c3ccccc3CN[C@@H]1CC2`, the parasite load remaining in assay [1] is 31.6% (inactive). In assay [1], this compound displayed a viability of 68.7%. Moreover, the fluorescence ratio in assay [2] was 0.94 (inactive); in [5], 0.91 (inactive). The inhibition was -5.46% (inactive) in [3] and -4.33% (inactive) in assay [4]. Further, the results for the z-score in assay [6] and in assay [9] were -4.26 (active) and -1.23 (inactive), respectively. For the same compound, the mean signal in assay [7] is 249 (inactive). Further, the fold change was 0.969 (inactive) in assay [8] (stronger effect = lower value, cell number ratio, induced over uninduced) and 0.736 in [8] (setting [20]). The cell count came out at 8740 in [8] (setting [21]) and 9020 in assay [8] (setting [22]). For the same compound, the log fold change Tl+ flux in assay [10] is -0.103 (inactive); in assay [11], 0.0598 (inactive); in assay [12], -0.0567 (inactive); in assay [13] it was -0.0725 (inactive); in assay [14] it was 0.0857 (inactive); in [15] it was -0.0506 (inactive). Also, the log fold change Tl+ flux was 0.0796 (active) in [16], 0.137 (active) in [17], 0.0776 (inactive) in assay [18] and 0.0271 (inactive) in assay [19].
